According to PubChem BioAssay (NCATS):
Values joined by “and” are separate entries in the source; they are usually repeats but may differ in a detail not shown here. Equal values may be shown once. Records with an inconclusive call do not appear. Active and inactive are the calls of the source. Unless noted, calls follow the shape of the dose curve; as a rule, active = well fitted curve in the direction sought with a large enough effect; inconclusive = small, poorly fitted or top-dose-only effect, or another doubt; inactive = no such curve, though single readings can be large; an effect the other way counts as inactive or inconclusive.

Experiments:
[1] = Cell Viability - BJ (AID 421; calls by dose curve;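 also: potency is read from the fitted curve at half-maximal effect; cells exposed to compound for 40 hours at 37 °C before readout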); conditions: BJ fibroblast viability, qHTS
In short: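 Cytotoxicity in human BJ foreskin fibroblasts is scored as loss of cellular ATP after a 40-hour exposure, measured by luciferase luminescence. Controls are DMSO and 100 uM tamoxifen.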

[2] = Cell Viability - Jurkat (AID 426;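 active = dose-dependent loss of cell ATP signal giving a full or clear fitted curve, ranked by lower potency value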; also: potency is read from the fitted curve at half-maximal effect); conditions: qHTS
In short: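 Jurkat (clone E6-1, human T-cell leukemia) cells, 5000/well in complete medium, were exposed to compound for 40 hr at 37 °C. Viability was read as intracellular ATP by CellTiter-Glo luminescence; AC50 came from Hill fits of concentration-response data.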

[3] = Cell Viability - Hek293 (AID 427;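 active = compounds whose dose-response curve shows a full or clear partial loss of cell viability, called from curve shape rather than a numeric limit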;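 also: potency is read from the fitted curve at half-maximal effect; cells exposed to compound for 40 hours at 37 °C before reading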); conditions: qHTS
In short: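 qHTS, human embryonic kidney (adenovirus-transformed) cells; 40 hr cpd, 37 °C; CellTiter-Glo ATP luminescence. Norm: DMSO = 0, 100 uM tamoxifen = 100% inhibition. Hill-fit AC50.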

[4] = Cell Viability - HepG2 (AID 433; calls by dose curve;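 also: potency is read from the fitted curve at half-maximal effect; potency for ATP loss meaning cytotoxicity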); conditions: qHTS
In short: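 In this qHTS format, a 40 h, 37 °C compound incubation of HepG2 cells in complete medium precedes a 20 min CellTiter-Glo step at room temperature. Tamoxifen and doxorubicin serve as positive controls; Hill-equation fits yield AC50.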

[5] = Cell Viability - SK-N-SH (AID 435; calls by dose curve;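 also: potency is read from the fitted curve at half-maximal effect; compound exposure lasted 40 h at 37 °C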); conditions: SK-N-SH neuroblastoma cell viability qHTS
In short: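 Human neuroblastoma line, 40 h exposure at 37 °C, ATP quantified via luciferase luminescence; DMSO and 100 uM tamoxifen define 0 and 100% inhibition for AC50 fitting.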

[6] = Cell Viability - Renal Proximal Tubule (AID 545); conditions: renal proximal tubule cells viability; series mostly up to 91.7 µM;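 also: 0% = DMSO only and -100% = 100 µM tamoxifen; nearly all actives have a fitted effect of over 40% in size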
In short: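 In this qHTS format, normal rat kidney-derived proximal tubule cells in complete culture medium receive compound titrations, then sit 40 hours at 37 °C before luciferase-based ATP quantitation; potency is reported as AC50 from concentration-response curves.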

[7] = Cellular Toxicity (caspase-3) MRC-5 (AID 659); conditions: MRC-5 cells, luminescence, normalized: DMSO 0%, 10 µM staurosporine 100%; series mostly up to 91.7 µM
In short: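 MRC-5 human normal lung fibroblasts, 1500 cells/well, treated 16 h at 37 °C in complete medium. Caspase 3/7 measured by Caspase-Glo luminescence after 1 h at room temperature. Normalized to DMSO and 10 uM staurosporine; AC50 from Hill fit.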

[8] = Cellular Toxicity (caspase-3) N2a (AID 665); conditions: N2a cells, luminescence, normalized: DMSO 0%, 10 µM staurosporine 100%; series mostly up to 92.2 µM;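 also: compound exposure lasted 16 h at 37 °C before readout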
In short: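 Mouse N2a neuroblastoma cells (1500/well) were treated with compounds for 16 h at 37 °C, then caspase-3/7 activity was read by Caspase-Glo luminescence after 1 h at room temperature. Data were normalized to DMSO and 10 uM staurosporine; AC50 from Hill fits.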

[9] = Cellular Toxicity (caspase-3) Renal Proximal Tubule (AID 667); conditions: renal proximal tubule cells; series mostly up to 91.7 µM;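 also: cells exposed to compound for 16 hours at 37 °C before detection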
In short: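 Caspase-Glo 3/7 read-out, rat primary kidney proximal tubule cells. Compound exposure 16 h, 37 °C; detection after 1 h at RT. Activity scaled to DMSO and 10 uM staurosporine.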

[10] = MultiTox-Fluor Cytotoxicity Assay - LYMP1-002 - Live Cells (AID 955); conditions: LYMP1-002 lymphoblastoid live-cell protease fluorescence viability; series mostly up to 46.1 µM; also: % is scaled to controls: 0 for no effect and ±100 for the full control effect
In short: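 Human lymphoblastoid LYMP1-002 cells, 2500/well in complete medium, rested 5 hr at 37 C, then exposed to compounds for 16 hr at 37 C. Live-cell protease cleavage of GF-AFC read by fluorescence (Ex/Em 405/510) after 60 min at room temperature; AC50 from Hill fits.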

[11] = MultiTox-Fluor Cytotoxicity Assay - LYMP1-003 - Live Cells (AID 962); conditions: LYMP1-003 lymphoblastoid cells, MultiTox-Fluor live-cell protease fluorescence; series mostly up to 92.2 µM;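 also: 0% = DMSO only and full loss = 92 µM tetraoctylammonium bromide; cytotoxic hits lower the live-cell protease signal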
In short: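 LYMP1-003 human lymphoblastoid cells (2500/well) in complete medium were preincubated 5 hr at 37 C, then exposed to compounds for 16 hr at 37 C. Live-cell protease cleavage of GF-AFC read by fluorescence (Ex/Em 405/510); AC50 from Hill fits.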

[12] = Cell Viability - LYMP1-003 - Assay at 24 hr (AID 963); conditions: LYMP1-003 lymphoblastoid cell viability; series mostly up to 92.2 µM;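 also: plate controls were DMSO only for no effect and tetraoctylammonium bromide positive control for full effect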
In short: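 Human lymphoblastoid LYMP1-003 cells (2500/well) were rested 5 hr at 37 C, then exposed to compounds in complete medium for 24 hr at 37 C. Cellular ATP was quantified by CellTiter-Glo luminescence, and AC50 values came from Hill fits of concentration-response data.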

[13] = Cell Viability - LYMP2-021 (AID 974); conditions: LYMP2-021 lymphoblastoid cells viability; series mostly up to 92.2 µM;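 also: compound exposure lasts 24 hours at 37 °C; % is scaled to controls: 0 for no effect and ±100 for the full control effect; nearly all actives have a fitted effect of over 55% in size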
In short: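 Human lymphoblastoid cells (2500/well) were preincubated 5 hr at 37 C, then exposed to compounds for 24 hr at 37 C in complete medium. Intracellular ATP was read by CellTiter-Glo luminescence; AC50 came from Hill-equation fits of concentration-response data.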

[14] = Cell Viability - LYMP2-007 (AID 979); conditions: LYMP2-007 lymphoblastoid cell viability; series mostly up to 92.2 µM;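 also: cells exposed to compound for 24 h before reading; 0% = DMSO only and the negative end = 92 µM tetraoctylammonium bromide; nearly all actives have a fitted effect of over 60% in size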
In short: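 Human lymphoblastoid cells (2500/well) were plated in complete medium, incubated 5 hr at 37 C, then exposed to compounds for 24 hr at 37 C. Intracellular ATP was read by CellTiter-Glo luminescence after 30 min at room temperature; AC50 from Hill fits.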

[15] = Cell Viability - LYMP2-016 (AID 984); conditions: LYMP2-016 lymphoblastoid cell viability, qHTS; series mostly up to 92.2 µM; also: % is scaled to controls: 0 for no effect and ±100 for the full control effect; nearly all actives have a fitted effect of over 55% in size
In short: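 Concentration-dependent ATP depletion measured in LYMP2-016 lymphoblastoid cells, 24 h, 37 C; luciferase-based luminescent detection; Hill-equation AC50.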

[16] = Cell Viability - LYMP2-018 (AID 985); conditions: LYMP2-018 lymphoblastoid cells, viability (qHTS); series mostly up to 92.2 µM;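 also: compound exposure lasted 24 hr at 37 °C; plate controls were DMSO only for no effect and tetraoctylammonium bromide at 92 µM for full effect; nearly all actives have a fitted effect of over 50% in size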
In short: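 Human lymphoblastoid cells (2500/well) were pre-incubated 5 hr at 37 C, then exposed to compounds for 24 hr at 37 C in complete medium. Viability was read as intracellular ATP by CellTiter-Glo luminescence; AC50 values came from Hill-equation fits.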

[17] = Cell Viability - LYMP2-020 (AID 986); conditions: series mostly up to 92.2 µM;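 also: plate controls were DMSO only for no effect and tetraoctylammonium bromide at 92 µM for full effect; nearly all actives have a fitted effect of over 55% in size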
In short: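 Human lymphoblastoid cells, 2500/well, were pre-incubated 5 hr at 37 C, then exposed to compounds for 24 hr at 37 C in complete medium. Intracellular ATP was read by CellTiter-Glo luminescence, and AC50 was derived by Hill fitting of concentration-response data.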

[18] = qHTS Assay for Identification of Small Molecule Inducers of Hypoxia Response (AID 2120; active = well fitted curve in the direction sought with a large enough effect in the signal ratio, with a control signal flat, not every such curve was filed as active; the % refers to the signal ratio; also: 0% is about no effect); conditions: hypoxia response reporter cells, beta-lactamase ratio readout; series mostly up to 104 µM
In short: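 HRE-beta-lactamase reporter in CellSensor HRE-bla ME-180 cells, 2500 cells/well in Opti-MEM with 0.5% dialyzed FBS; compounds tested as titration series, 17 h at 37 degrees C. CCF4 substrate 2.5 h at room temperature; AC50 from 460/530 nm ratio.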

[19] = qHTS assay for small molecule agonists of the antioxidant response element (ARE) signaling pathway measured by Nrf2-dependant transcriptional activity - cell viability counter screen (AID 720653; active = well fitted curve in the direction sought with a large enough effect in the repeat runs; an effect the other way counts as inactive or inconclusive; also: % is scaled to controls: 0 for no effect and ±100 for the full control effect); conditions: ARE-bla HepG2 viability, CellTiter-Glo ATP luminescence, 16 h; hits give low values
In short: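 ARE-bla HepG2 cells treated with compounds for 16 h at 37C; this counter screen measures viability as intracellular ATP by CellTiter-Glo luminescence after 30 min at room temperature.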

[20] = qHTS assay for cell viability of HEK293 cells (AID 743288); conditions: ATP luminescence (CellTiter-Glo), 18 h, hits give low values; also: % is scaled to controls: 0 for no effect and ±100 for the full control effect; nearly all actives have a fitted effect of over 50% in size
In short: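 Luminescent ATP quantitation served as the viability read-out. Cells (parental HEK293, 2,000/well) received compounds after at least 5 h at 37 C and were exposed for 18 h before a 30 min room-temperature reagent step.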

S=C1NCCN1
inactive: Potency [1] > 92 µM | Potency [2] > 92 µM | Potency [3] > 92 µM | Potency [4] > 92 µM | Potency [5] > 92 µM | outcome [6] | outcome [7] | outcome [8] | outcome [9] | outcome [10] | outcome [11] | outcome [12] | Potency [13] | Potency [14] | Potency [15] | Potency [16] | Potency [17] | Potency [18] | max response [19] 4.7% and 5.28% | max response [20] 4.6% and 3.06%

Clc1ccc(Cl)c(Cl)c1
inactive: Potency [1] > 92 µM | Potency [2] > 92 µM | Potency [3] > 92 µM | Potency [4] > 92 µM | Potency [5] > 92 µM | outcome [6] | outcome [7] | outcome [8] | outcome [9] | outcome [10] | outcome [11] | outcome [12] | Potency [13] | Potency [14] | Potency [15] | Potency [16] | Potency [17] | Potency [18] | max response [19] 4.11% and 3.77% | max response [20] 9.56% and -10%

CC1CC(=O)O1 (stereo not given)
inactive: Potency [1] > 92 µM | Potency [2] > 92 µM | Potency [3] > 92 µM | Potency [4] > 92 µM | Potency [5] > 92 µM | outcome [6] | outcome [7] | outcome [8] | outcome [9] | outcome [10] | outcome [11] | outcome [12] | Potency [13] | Potency [14] | Potency [15] | Potency [16] | Potency [17] | Potency [18] | max response [19] -3.76% | max response [20] -7.61%

CCCCOC(C)=O
inactive: Potency [1] > 92 µM | Potency [2] > 92 µM | Potency [3] > 92 µM | Potency [4] > 92 µM | Potency [5] > 92 µM | outcome [6] | outcome [7] | outcome [8] | outcome [9] | outcome [10] | outcome [11] | outcome [12] | Potency [13] | Potency [14] | Potency [15] | Potency [16] | Potency [17] | Potency [18] | max response [19] 10.3% | max response [20] -4.32%

Cc1ccc(N)cc1Cl
inactive: Potency [1] > 92 µM | Potency [2] > 92 µM | Potency [3] > 92 µM | Potency [4] > 92 µM | Potency [5] > 92 µM | outcome [6] | outcome [7] | outcome [8] | outcome [9] | outcome [10] | outcome [11] | outcome [12] | Potency [13] | Potency [14] | Potency [15] | Potency [16] | Potency [17] | Potency [18] | max response [19] 7.4% | max response [20] -1.75%

O=[N+]([O-])c1cccc2c([N+](=O)[O-])cccc12
inactive: Potency [1] > 92 µM | Potency [2] > 92 µM | Potency [3] > 92 µM | Potency [4] > 92 µM | Potency [5] > 92 µM | outcome [6] | outcome [7] | outcome [8] | outcome [9] | outcome [10] | outcome [11] | outcome [12] | Potency [13] | Potency [14] | Potency [15] | Potency [16] | Potency [17] | Potency [18] | max response [19] 5.81% | max response [20] -6.41%

O=C(O)CCl
inactive: Potency [1] > 92 µM | Potency [2] > 92 µM | Potency [3] > 92 µM | Potency [4] > 92 µM | Potency [5] > 92 µM | outcome [6] | outcome [7] | outcome [8] | outcome [9] | outcome [10] | outcome [11] | outcome [12] | Potency [13] | Potency [14] | Potency [15] | Potency [16] | Potency [17] | Potency [18] | max response [19] 1.47% | max response [20] -4.45%

[N-]=[N+]=[N-]
inactive: Potency [1] > 92 µM | Potency [2] > 92 µM | Potency [3] > 92 µM | Potency [4] > 92 µM | Potency [5] > 92 µM | outcome [6] | outcome [7] | outcome [8] | outcome [9] | outcome [10] | outcome [11] | outcome [12] | Potency [13] | Potency [14] | Potency [15] | Potency [16] | Potency [17] | Potency [18] | max response [19] -8.07% | max response [20] 0.516%

COC(=O)c1ccccc1N
inactive: Potency [1] > 92 µM | Potency [2] > 92 µM | Potency [3] > 92 µM | Potency [4] > 92 µM | Potency [5] > 92 µM | outcome [6] | outcome [7] | outcome [8] | outcome [9] | outcome [10] | outcome [11] | outcome [12] | Potency [13] | Potency [14] | Potency [15] | Potency [16] | Potency [17] | Potency [18] | max response [19] -7.9% | max response [20] -4.36%

O=[N+]([O-])c1cccc(O)c1
inactive: Potency [1] > 92 µM | Potency [2] > 92 µM | Potency [3] > 92 µM | Potency [4] > 92 µM | Potency [5] > 92 µM | outcome [6] | outcome [7] | outcome [8] | outcome [9] | outcome [10] | outcome [11] | outcome [12] | Potency [13] | Potency [14] | Potency [15] | Potency [16] | Potency [17] | Potency [18] | max response [19] -0.267% | max response [20] -8.12%

CC(=O)[O-].CC(=O)[O-].CC(=O)[O-].[Cr+3]
inactive: Potency [1] > 92 µM | Potency [2] > 92 µM | Potency [3] > 92 µM | Potency [4] > 92 µM | Potency [5] > 92 µM | outcome [6] | outcome [7] | outcome [8] | outcome [9] | outcome [10] | outcome [11] | outcome [12] | Potency [13] | Potency [14] | Potency [15] | Potency [16] | Potency [17] | Potency [18] | max response [19] 2.78% | max response [20] -3.81%
